# In PubChem BioAssay (EPA / NIEHS):
# Records with an inconclusive call do not appear. The source made the active and inactive calls. The calls were made as follows: active = hit-call score of the fitted dose curve at least 0.9, where 1 is the maximum; inconclusive = response in the unintended direction; inactive = score below 0.9.
# Molecular target: Ratio of Nucleoli Translocation and Cytoplasm, AR (gene 367) (UniProt P10275)
# Assay: UPITT_HCI_U2OS_AR_TIF2_Nucleoli_Cytoplasm_Ratio_Agonist: University of Pittsburgh U2OS Androgen Receptor-Transcriptional Intermediary Factor 2 (AR-TIF2) Agonism High Content Imaging Assay for Ratio of Nucleoli Translocation and Cytoplasm (AID 2284000);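 also: hits raise the red nucleolar to cytoplasm ratio above vehicle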
# Excerpt: UPITT_AR_TIF2_PPIB is a cell-based, high-content imaging assay that uses U2OS, a human osteosarcoma cell line, expressing a human androgen receptor fused to red fluorescent protein and the coactivator TIF2 fused to green fluorescent protein. UPITT_HCI_U2OS_AR_TIF2_Nucleoli_Cytoplasm_Ratio_Agonist is one of four assay components measured from the UPITT_AR_TIF2_PPIB assay. It is designed to make measurements of the ratio of red fluorescence localized in the nucleolar region of the cell nucleus to red fluorescence localized in the cytoplasm as detected with high-content fluorescent imaging.Data from the assay component UPITT_HCI_U2OS_AR_TIF2_Nucleoli_Cytoplasm_Ratio_Agonist was analyzed into 1 assay endpoint. This assay endpoint, UPITT_HCI_U2OS_AR_TIF2_Nucleoli_Cytoplasm_Ratio_Agonist, was analyzed in the positive analysis fitting direction relative to DMSO as the baseline of activity. Using a type of binding reporter, measures of receptor for gain-of-signal activity can be used to understand the binding at the pathway-level as it relates to the gene AR.
# Daughter plates containing 2 uL of 10 mM compounds in DMSO were prepared and replicated from the 384-well Library of Pharmacologically Active Compounds (LOPAC) master plates using the Bravo outfitted with a 384-well transfer head. Aluminum adhesive plate seals were applied with an Abgene Seal-IT 100 (Rochester, NY) plate sealer, and the plates were stored at -20 C in a Matrical MatriMinistore (Spokane, WA) automated compound storage and retrieval system. For screening, LOPAC daughter plates were withdrawn from -20C storage, thawed to ambient temperature, centrifuged 1-2 min at 50 g, and the plate seals were removed before the transfer of 98 uL of serum-free tissue culture medium (SFM) into wells using the BioTek Microflo liquid handler (BioTek, Winooski, VT) to generate a 200 uM intermediate stock concentration of library compounds (2.0% DMSO). The diluted compounds were mixed by repeated aspiration and dispensation using a 384-well P30 dispensing head on the Evolution P3 (EP3) liquid handling platform (PerkinElmer, Waltham, MA) and then 5 uL of diluted compounds was transferred to the wells of assay plates. In the LOPAC screen, compounds were individually tested at a final concentration of 20 uM (0.2% DMSO). After the diluted compounds had been transferred from the daughter plates to the primary HCS assay plates, aluminum adhesive plate seals were applied and the diluted daughter plates were stored frozen at -20C. To confirm active compounds identified in the primary screen, we withdrew the LOPAC daughter plates containing the 200 uM intermediate concentration of library compounds (2.0% DMSO) from -20C storage, thawed them to ambient temperature, centrifuged them for 1-2 min at 50 g, and removed the plate seals. A work list was generated to direct the Multiprobe Janus liquid handling platform (PerkinElmer) to cherry pick 75 uL from the wells of the diluted daughter plates that were flagged active in the primary screen and to reformat these into a 384-well plate hit confirmation daughter plate. Five microliters of primary HCS active compounds was then transferred into triplicate wells of assay plates using a 384-well P30 dispensing head on the Evolution P3 (EP3) liquid handling platform (PerkinElmer). […] Daughter plates containing 2 uL of the serially diluted compounds in DMSO were prepared and replicated from the 384-well serial dilution master plates using the Bravo outfitted with a 384-well transfer head. Aluminum adhesive plate seals were applied and plates were stored at -20C. For testing in the bioassays, daughter plates were withdrawn from -20C storage, thawed to ambient temperature, centrifuged for 1-2 min at 50 g, and the plate seals were removed before the transfer of 38 uL of SFM into wells using the BioTek Microflo liquid handler (BioTek) to generate an intermediate stock concentration of library compounds ranging from 1.95 to 500 uM (5.0% DMSO). […]
# Chain of Ratio of Nucleoli Translocation and Cytoplasm, AR (gene 367) (P10275 whole entry, looked up): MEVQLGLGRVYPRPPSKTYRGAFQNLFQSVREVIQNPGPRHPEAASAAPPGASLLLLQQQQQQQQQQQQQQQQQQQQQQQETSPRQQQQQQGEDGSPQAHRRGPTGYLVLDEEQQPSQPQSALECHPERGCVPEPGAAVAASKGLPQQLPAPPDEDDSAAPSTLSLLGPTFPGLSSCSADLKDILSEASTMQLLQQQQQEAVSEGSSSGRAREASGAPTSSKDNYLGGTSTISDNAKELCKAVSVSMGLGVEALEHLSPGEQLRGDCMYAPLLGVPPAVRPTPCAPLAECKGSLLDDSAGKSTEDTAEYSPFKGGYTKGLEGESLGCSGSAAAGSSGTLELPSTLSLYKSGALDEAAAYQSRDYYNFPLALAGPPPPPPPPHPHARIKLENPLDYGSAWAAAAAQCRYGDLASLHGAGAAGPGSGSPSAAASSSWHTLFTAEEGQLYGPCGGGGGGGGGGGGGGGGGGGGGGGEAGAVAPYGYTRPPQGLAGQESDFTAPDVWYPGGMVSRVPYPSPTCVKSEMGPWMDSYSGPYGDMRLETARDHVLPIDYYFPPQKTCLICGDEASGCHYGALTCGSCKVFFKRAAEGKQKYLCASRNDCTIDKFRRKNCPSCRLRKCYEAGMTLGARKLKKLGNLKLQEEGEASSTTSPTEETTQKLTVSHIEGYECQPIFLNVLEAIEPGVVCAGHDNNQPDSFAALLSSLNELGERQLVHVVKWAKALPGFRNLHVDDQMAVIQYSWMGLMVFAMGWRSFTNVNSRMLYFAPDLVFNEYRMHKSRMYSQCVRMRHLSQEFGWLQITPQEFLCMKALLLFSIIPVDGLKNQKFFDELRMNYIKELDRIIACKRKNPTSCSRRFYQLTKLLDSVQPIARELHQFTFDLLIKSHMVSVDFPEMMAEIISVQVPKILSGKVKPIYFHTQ
Compound,outcome,AC50
CSC(=O)c1cccc2nnsc12,inactive,
c1ccc2[nH]c(-c3cscn3)nc2c1,inactive,
O=C(c1ccccc1)C1CCCCC1,inactive,
CCCCOCCOCCOCc1cc2c(cc1CCC)OCO2,inactive,
C[C@]12CC[C@@H]3c4ccc(O)cc4C[C@@H](CCCCCCCCCS(=O)CCCC(F)(F)C(F)(F)F)[C@H]3[C@@H]1CC[C@@H]2O (stereo not given in full),inactive,
O=C(c1ccc(O)cc1O)c1ccc(O)cc1O,inactive,
CC1(C)C(C=C(Cl)Cl)C1C(=O)OCc1cccc(Oc2ccccc2)c1 (stereo not given),inactive,
COC(=O)CSc1cc(N=c2sc(=O)n3n2CCCC3)c(F)cc1Cl,inactive,
CCCOC(=O)c1ccc(C(=O)OCCC)nc1,inactive,
O=C(O)C1(C(=O)Nc2ccc(Cl)cc2Cl)CC1,inactive,
CC(C)(c1ccc(O)cc1)c1ccc(O)cc1,,86.7 µM (active)
CCSC(=O)N(CC(C)C)CC(C)C,inactive,
CCOC(=O)COc1cc(-n2ncc(C(F)(F)F)c(C)c2=O)c(F)cc1Cl,inactive,
N#CSCSc1nc2ccccc2s1,,12.8 µM (active)
CCCN(CCC)C(=O)SCC,inactive,
